# According to PubChem BioAssay AID1210 (NMMLSC, 2008):
# A number with no mark means an inactive call. Active and inactive are the calls of the source.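 Rule for the calls: active = blocks over 70% of labeled estradiol binding at 10 µM, or over a set limit at 100 nM; inactive = the rest.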
# Target: Estrogen receptor beta (Homo sapiens) (UniProt Q92731)
# Test: displacement of fluorescent estrogen from ERbeta – cell-based, Cos7 ERbeta-GFP, flow cytometry, primary screen (AID 1210);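 note: 0% = DMSO vehicle wells and 100% = complete loss of labeled estradiol signal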
# Settings: fluorescent estrogen binding, at 10 µM, hits give high values
# Sequence of Estrogen receptor beta (Homo sapiens) (Q92731 whole entry, looked up): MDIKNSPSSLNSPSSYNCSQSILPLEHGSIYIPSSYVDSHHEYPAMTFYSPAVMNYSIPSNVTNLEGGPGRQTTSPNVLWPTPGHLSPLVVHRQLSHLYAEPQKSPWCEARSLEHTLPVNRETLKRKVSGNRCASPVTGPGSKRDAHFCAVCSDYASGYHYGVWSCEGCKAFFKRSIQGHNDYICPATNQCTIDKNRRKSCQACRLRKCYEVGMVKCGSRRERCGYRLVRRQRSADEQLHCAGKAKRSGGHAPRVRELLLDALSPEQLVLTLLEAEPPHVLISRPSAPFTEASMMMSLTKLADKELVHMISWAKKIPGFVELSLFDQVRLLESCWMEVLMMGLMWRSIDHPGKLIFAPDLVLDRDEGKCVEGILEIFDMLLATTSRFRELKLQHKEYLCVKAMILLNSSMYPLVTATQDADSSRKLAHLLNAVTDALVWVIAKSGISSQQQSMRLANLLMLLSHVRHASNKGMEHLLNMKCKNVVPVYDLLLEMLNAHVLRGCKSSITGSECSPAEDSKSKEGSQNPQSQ
row,Compound,inhibition
1,CC1(C)Cc2[nH]c(=O)c(C(=O)O)cc2CO1,43%
2,COc1cc([N+](=O)[O-])cc2c1NC(c1ccc(Cl)cc1)C1CC=CC21 (stereo not drawn),1%
3,COc1ccc2c(c1)c1c3n2CCNC3CCC1 (stereo not drawn),18%
4,Cc1ccc2c(c1)C1C=CCC1C(C(=O)O)N2 (stereo not drawn),0%
5,O=C(O)c1ccc2c(c1)-c1nc3ccccc3n1C2=O,0%
6,CCOc1cc2c(c([N+](=O)[O-])c1)NC(c1ccc(Cl)cc1)C1CC=CC21 (stereo not drawn),16%
7,CC1(C)Cc2[nH]c3ccccc3c2C(C)(C)N1,16%
8,Cc1ccc(-n2nnnc2SCC(=O)Nc2cccc(NC(=O)c3ccco3)c2)cc1C,56%
9,Oc1ccc2c(c1)c1c3n2CCNC3CCC1 (stereo not drawn),25%
10,COc1ccc(C2Nc3ccccc3C(=O)N2c2ccccc2)cc1CSc1ccccn1 (stereo not drawn),60%
11,CCc1cc2c3c(c(=O)oc2cc1OCC(=O)OC)CCCC3,15%
12,CCOc1ccccc1-n1nnnc1SCC(=O)NC(=O)NCc1ccco1,32%
13,CSC(=O)CNC1(Cc2ccc(O)cc2)CCCCC1,87% (active)
14,CCCCCCc1cc2c3c(c(=O)oc2cc1OCC(=O)OC)CCC3,20%
15,CCCCc1cc(=O)oc2c(C)c(O)ccc12,7%
16,CCCCOC(=O)c1c(C)oc2ccc(NS(=O)(=O)c3ccc4c5c(cccc35)C(=O)N4)cc12,43%
17,Cc1ccn2c(NCc3ccc4c(c3)OCO4)c(-c3ccc(O)cc3)nc2c1,41%
18,CCCOc1cc2oc(=O)c3c(c2cc1CC)CCCC3,20%
19,COC(=O)c1cnn2c(C(F)(F)F)cc(-c3ccco3)nc12,27%

row,Compound,inhibition
1,O=C(NCc1ccco1)c1cc2cc3ccc(Cl)cc3nc2o1,14%
2,COC(=O)c1ccc(OCc2c(C)noc2C)cc1,0%
3,Nc1ccc2nc(-c3ccc(N)c(Cl)c3)[nH]c2c1,64%
4,CCNC(=O)N1c2ccc(OCC)cc2C(C)=CC1(C)C,15%
5,CCCc1c(C(=O)OCC)[nH]c2c1C(=O)CC(c1ccccc1)C2 (stereo not drawn),39%
6,CCOC(=O)Cc1csc(NC(=O)Cc2cccs2)n1,25%
7,O=C(OC1CCCCC1)c1ccc2c(c1)C1C=CCC1C(C(=O)O)N2 (stereo not drawn),7%
8,Cn1c(C(=O)Nc2ccc3c(c2)OCO3)cc2c(=O)n(C)c3ccccc3c21,42%
9,COc1ccccc1C(=O)Nc1nc(-c2cccs2)c(NC(C)=O)s1,40%
10,CCOc1ccc(NS(=O)(=O)c2ccc3c(c2)[C@H]2C=CC[C@H]2[C@@H](c2cccc([N+](=O)[O-])c2)N3)cc1,0%
11,COc1ccc(C2(CNCC(N)=O)CCCC2)cc1OC,7%
12,CCOC(=O)c1ccc2c(c1)C1C=CCC1C(C(=O)O)N2 (stereo not drawn),36%
13,CCOC(=O)Cc1cc(-c2ccc(O)cc2)nc2ccc3ccccc3c12,69%
14,COc1ccc(N2C(=O)c3ccccc3NC2c2ccc(OC)c(CSc3ccccn3)c2)cc1 (stereo not drawn),36%
15,CC(C)COc1ccc2c(c1)c1c3n2CCNC3CCC1 (stereo not drawn),9%
16,Cn1c(SCC(=O)N2c3ccccc3CCc3ccccc32)nnc1-c1cc2ccccc2cc1O,19%
17,Cc1noc(C)c1S(=O)(=O)N(CC(=O)O)c1ccc2c(c1)OCO2,31%
18,Cc1c(O)ccc2c3c(c(=O)oc12)CCCC3,28%
19,COc1ccccc1C1Nc2c(C(=O)O)cccc2C2C3CCC(C3)C12 (stereo not drawn),21%
